The text below walks through data of PubChem BioAssay.

The nature of assay [1]: StAR promoter reporter inhibitors, counter-screen for LRH-1 inverse agonist project, cell-based, luminescence, high throughput (AID 651611). As to conditions: StAR promoter luciferase reporter counterscreen, at 3.6 µM, hits give high values. A general note: The purpose of a counterscreen is to sort out artefacts and off-target activity.
The target of assay [2] is Nuclear receptor subfamily 5 group A member 2 (Homo sapiens) (UniProt O00482). The assay can be described thus: NR5A2 activity suppression in reporter cells – cell-based, luminescence, confirmation (AID 651613; in the data active means inhibition above about 42%;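 further: HEK293T cells co-transfected with LRH-1 and StAR promoter luciferase reporter; 0% = vehicle wells and 100% = parental cells lacking receptor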). The note with it: cell-based LRH-1 luciferase reporter, inverse agonism; at 3.6 µM; hits give high values. In general terms: In a reporter assay the amount or activity of a reporter protein is the signal.
Sequence of Nuclear receptor subfamily 5 group A member 2 (Homo sapiens) (O00482 whole entry, looked up): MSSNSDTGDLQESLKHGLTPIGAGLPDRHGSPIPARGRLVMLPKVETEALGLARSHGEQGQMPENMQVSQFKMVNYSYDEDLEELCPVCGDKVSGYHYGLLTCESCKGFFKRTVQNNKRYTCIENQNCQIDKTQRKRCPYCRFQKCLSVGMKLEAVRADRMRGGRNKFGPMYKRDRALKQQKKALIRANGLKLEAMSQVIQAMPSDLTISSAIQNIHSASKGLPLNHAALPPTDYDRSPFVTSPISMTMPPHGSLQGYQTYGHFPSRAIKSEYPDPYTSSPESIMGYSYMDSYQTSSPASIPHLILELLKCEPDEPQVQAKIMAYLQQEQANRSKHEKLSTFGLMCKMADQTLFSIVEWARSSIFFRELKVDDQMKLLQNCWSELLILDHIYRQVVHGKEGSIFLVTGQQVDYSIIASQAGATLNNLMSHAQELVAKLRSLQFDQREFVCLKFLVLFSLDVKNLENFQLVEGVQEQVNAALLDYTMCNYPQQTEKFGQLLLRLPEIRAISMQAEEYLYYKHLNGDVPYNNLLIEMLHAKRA

Assay [3] deals with Steroidogenic factor 1 (Homo sapiens) (UniProt Q13285). The assay can be described thus: inverse agonism at SF1 nuclear receptor – cell-based, luminescence, high throughput, counter-screen for LRH-1 inverse agonist project (AID 651614; in the data active means inhibition above about 44%;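 further: cells cotransfected with StAR promoter reporter and SF1 expression vector; 0% = vehicle on cells with receptor and 100% = vehicle on cells lacking receptor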). As to conditions: cell-based SF1 luciferase reporter, at 3.6 µM, hits give high values.
Sequence of Steroidogenic factor 1 (Homo sapiens) (Q13285 whole entry, looked up, the tested form may be a part): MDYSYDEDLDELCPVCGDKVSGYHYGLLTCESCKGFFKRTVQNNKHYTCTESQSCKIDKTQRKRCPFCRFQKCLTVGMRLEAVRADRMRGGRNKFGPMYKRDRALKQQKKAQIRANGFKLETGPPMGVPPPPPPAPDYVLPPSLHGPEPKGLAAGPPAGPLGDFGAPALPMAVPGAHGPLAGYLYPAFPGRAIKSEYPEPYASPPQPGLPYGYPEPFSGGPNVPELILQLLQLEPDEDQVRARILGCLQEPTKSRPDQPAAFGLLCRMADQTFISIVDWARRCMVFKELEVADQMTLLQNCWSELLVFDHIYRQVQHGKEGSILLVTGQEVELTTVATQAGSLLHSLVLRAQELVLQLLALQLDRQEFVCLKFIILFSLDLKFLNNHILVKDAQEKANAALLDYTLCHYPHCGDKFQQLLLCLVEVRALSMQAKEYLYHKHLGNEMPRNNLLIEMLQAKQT
A short description of assay [4]: compounds suppressing VP16-driven luciferase signal – cell-based, luminescence, high throughput, counter-screen for LRH-1 inverse agonist project (AID 651615; in the data active means inhibition above about 33%). The note with it: Gal4-VP16 luciferase reporter cells, at 3.6 µM, hits give high values.

Calls of active or inactive are those of the source. Unless noted, no stated cut-off is given here; in the data, active means inhibition above about 28%; inactive means the rest.

Turning to `Cc1cc(S(=O)(=O)NCc2ccncc2)c(C)cc1Br`, the inhibition is -10.6% (inactive) in assay [1], 39% (inactive) in assay [2], 38.6% (inactive) in assay [3] and 41.4% (active) in assay [4].
In the case of `N#Cc1ccc(NC(=O)COc2ccc(-n3cnnn3)cc2)cc1`, the inhibition in assay [1] is 11.7% (inactive); in assay [2], 38.2% (inactive); in assay [3], 35.9% (inactive); in assay [4], -2.83% (inactive).
For `Cc1c(C)c2ccc(OCC(=O)N3CCN(C(=O)C4COc5ccccc5O4)CC3)cc2oc1=O` (stereo unspecified), the inhibition in assay [1] was 14.4% (inactive); in assay [2] it was 60.4% (active); in assay [3], 59.1% (active); in assay [4], -17.1% (inactive).
On the same counts, the results for `CCS(=O)(=O)Nc1cccc(-c2ccc3nnc(-c4cccnc4)n3n2)c1` are 21.7% (inactive), 52.1% (active), 49.5% (active) and -31.6% (inactive).
On the same counts, the results for `Cc1ccc(OCc2nnc(SCC(=O)Nc3ccc4c(c3)OCCO4)n2Cc2ccco2)cc1` are 6.71% (inactive), 45.5% (active), 41.2% (inactive) and 1.35% (inactive).
In the same order, the values of `COc1ccc(CCNC(=O)c2ccccc2NC(=O)CN2CCN(c3ccccc3O)CC2)cc1` are 33.3% (active), 48% (active), 50.4% (active) and -22.9% (inactive).
Take `CC(=O)Nc1ccc(NC(=O)CSc2nc(N)c(NC(=O)c3ccco3)c(=O)[nH]2)cc1`: the inhibition was 13.1% (inactive) in assay [1], 51.4% (active) in assay [2], 48.4% (active) in assay [3] and -7.2% (inactive) in assay [4].
On the same counts, the results for `Cc1c(C#N)c(O)n(CCO)c(=O)c1N=Nc1ccc2c(c1)COC2=O` are 17.9% (inactive), 39.5% (inactive), 52.1% (active) and -1% (inactive).
On the same counts, the results for `CCOc1ccc(CCNC(=O)COC(=O)c2ccc(OC)c(OC)c2OC)cc1OCC` are 11.7% (inactive), 53.8% (active), 55.5% (active) and -6.44% (inactive).
Take `O=[N+]([O-])c1ccc(N2CCCC2)cc1NC1CC1`: the inhibition is 0.53% (inactive) in assay [1], 47.1% (active) in assay [2], 47.3% (active) in assay [3] and -3.08% (inactive) in assay [4].
On the same counts, the results for `CCOc1ccc(Br)cc1/C(C)=N\NC1=NCCN1` are 1.83% (inactive), 36.8% (inactive), 36.7% (inactive) and 33.2% (active).
Turning to `COc1cccc(C(=O)COc2cccc(NC(=O)c3cccc([N+](=O)[O-])c3)c2)c1`, the inhibition in assay [1] is 14.4% (inactive); in assay [2], 62.4% (active); in assay [3], 59.3% (active); in assay [4], 2.28% (inactive).
In the same order, the values of `Cc1cccc(NC(=O)COC(=O)Cc2cccs2)c1C` are 0.39% (inactive), 53.8% (active), 46.9% (active) and 14.1% (inactive).
In the same order, the values of `CN1C=C/C(=C\c2cc[n+](C)c3ccccc23)c2ccccc21` are 28.6% (active), 108% (active), 46.8% (active) and 81.4% (active).
Consider `CC(=O)Nc1ccc(-c2ccnc3c2CC(C(=O)NCc2ccco2)O3)cc1` (stereo unspecified), for which the inhibition was 48.1% (active) in assay [1], 42.6% (active) in assay [2], 44.6% (active) in assay [3] and 24.2% (inactive) in assay [4].
In the case of `CNc1nc2sc3c(c2c(=O)n1C)CC(C)(C)SC3`, the inhibition in assay [1] is 2.32% (inactive); in assay [2] it was 34.9% (inactive); in assay [3] it was 45.6% (active); in assay [4], -1.52% (inactive).
In the same order, the values of `CCCN1Cc2cccc(C(=O)NC(C)c3cccs3)c2C1=O` (stereo unspecified) are -7.74% (inactive), 38.5% (inactive), 27.5% (inactive) and 0.87% (inactive).
In the same order, the values of `Cc1cccc(CN2C(=O)CSc3ccc(C(=O)NC4CC4)cc32)c1` are 10.4% (inactive), 62.2% (active), 51.8% (active) and -6.63% (inactive).
In the same order, the values of `O=C(OCC(=O)N1CCN(c2ccccc2)CC1)c1ccc2ccccc2n1` are 9.44% (inactive), 33% (inactive), 22.3% (inactive) and 2.06% (inactive).
With `CCCc1cc(=O)oc2cc3occ(C)c3cc12`, the inhibition in assay [1] was -0.89% (inactive); in assay [2], 42.1% (active); in assay [3], 37.8% (inactive); in assay [4] it was 1.16% (inactive).
In the same order, the values of `CCCc1cc(=O)oc2cc(OCC(=O)NCc3ccccn3)ccc12` are 10.6% (inactive), 55.5% (active), 59.1% (active) and -9.39% (inactive).
In the case of `CC(=O)c1ccc(-c2cnc3c(NC=O)cc(-c4ccc(S(C)(=O)=O)cc4)cn23)cc1`, the inhibition in assay [1] is 31.7% (active); in assay [2], 74.8% (active); in assay [3], 70.3% (active); in assay [4], -0.51% (inactive).
In the same order, the values of `COc1cc(C2c3cc4c(cc3OC(Nc3ccc(C(=O)O)cc3)C2C)OCO4)cc(OC)c1OC` (stereo unspecified) are 44.5% (active), 49.7% (active), 60.9% (active) and 26.4% (inactive).
Regarding `CCOc1ccc(CCNC(=O)COC(=O)CCC(=O)c2cccs2)cc1OCC`, the inhibition in assay [1] is -0.72% (inactive); in assay [2], 45.3% (active); in assay [3], 51% (active); in assay [4], -6.57% (inactive).

As a reminder, the inhibition is the relative decrease from the control value, in per cent.
